# Reference: PubChem BioAssay (Tox21)
# A number with no mark means an inactive call. Inconclusive results are not listed. A call without a number means that no potency is given here. Activity calls are given as the source filed them. Unless noted, calls follow the shape of the full dose curve.
# How the values were obtained:
# [1] = Nuclear factor erythroid 2-related factor 2/antioxidant responsive element (Nrf2/ARE) small molecule agonists: qHTS cell viability counter screen in human keratinocytes (AID 1919968; active = well fitted curve in the direction sought with a large enough effect in the repeat runs; an effect the other way counts as inactive or inconclusive; also: nearly all actives have a fitted effect of over 55% in size)
# How it was run: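 Parallel cytotoxicity read: KeratinoSens HaCaT cells, compound treatment 23 h, viability by CellTiter-Fluor fluorescence 1 h post-reagent.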
# [2] = target: Gonadotropin-releasing hormone receptor (Homo sapiens) (UniProt P30968); assay: Human gonadotropin-releasing hormone receptor (GnRHR) small molecule agonists, calcium flux assay in GnRHR-HEK293 cells (AID 1920063); also: nearly all actives have a fitted effect of over 35% in size
# How it was run: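 Calcium flux, agonist mode, human GnRHR stably integrated in HEK293; dye 1 h at 37 C before compound; Ex/Em=480/540 kinetic read, 3 min; 15 concentrations, triplicate.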
# [3] = target: KiSS-1 receptor (Homo sapiens) (UniProt Q969F8); assay: Human kisspeptin (KISS1R) small molecule agonists, calcium flux assay in KISS1R-HEK293 cells (AID 1920064; active = well fitted curve in the direction sought with a large enough effect in the repeat runs; an effect the other way counts as inactive or inconclusive)
# How it was run: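 Triplicate 15-concentration series were applied to dye-loaded human KISS1R HEK293 cells, and agonist-evoked calcium fluorescence was captured for 3 min.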
# [4] = G protein-coupled receptor (GPCR) small molecule agonists, calcium flux assay: HEK293 wild type cell line counter screen (AID 1920065)
# How it was run: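 Non-specific calcium responders were flagged by adding DMSO-dissolved compounds to dye-loaded cells and reading 480/540 nm fluorescence each second for 3 min; ATP served as positive control.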
# [5] = p53 small molecule agonists, cell-based qHTS assay with rat liver microsomes (AID 1963578)
# How it was run: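 Read-out is beta-lactamase reporter fluorescence (LiveBLAzer, 2 h, room temperature, dark) in p53RE-bla cells treated 16 h at 37 C with compound, rat liver microsomes and NADPH, both 0.5 mg/mL final.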
# [6] = p53 small molecule agonists, cell-based qHTS assay with human liver microsomes: qHTS cell viability counter screen (AID 1963579); also: nearly all actives have a fitted effect of over 45% in size
# How it was run: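 Cells carrying the p53 response-element beta-lactamase reporter are treated for 16 h at 37 C with test compounds in the presence of human liver microsomes and NADPH (both 0.5 mg/mL final); ATP-based CellTiter-Glo luminescence then reports viability.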
# [7] = p53 small molecule agonists, cell-based qHTS assay with rat liver microsomes: qHTS cell viability counter screen (AID 1963580); also: nearly all actives have a fitted effect of over 45% in size
# How it was run: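 Cytotoxicity counter screen: intracellular ATP read by CellTiter-Glo luminescence in the p53 reporter wells. HCT-116 p53RE-bla cells were treated for 16 h at 37 C alongside rat liver microsomes and NADPH, each 0.5 mg/mL final.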
# [8] = p53 small molecule agonists, cell-based qHTS assay: qHTS cell viability counter screen (AID 1963581); also: nearly all actives have a fitted effect of over 45% in size
# How it was run: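 Multiplexed with the reporter read, a CellTiter-Glo step (30 min, room temperature) gauges ATP-based viability of HCT-116 p53RE-bla cells after 16 h compound incubation at 37 C.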
# [9] = target: 5-hydroxytryptamine receptor 2A (Homo sapiens) (UniProt P28223); assay: 5-hydroxytryptamine receptor 2A (HTR2A) small molecule antagonists, cell-based qHTS assay (AID 1963586); also: nearly all actives have a fitted effect of over 45% in size
# How it was run: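 CHO cells stably expressing human HTR2A were plated for 18 h at 37 C, then loaded with calcium dye for 1 h. Compounds were preincubated 5 min at room temperature before DOI (4 nM solution) was added. Kinetic fluorescence was read for 3 min.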
# [10] = target: 5-hydroxytryptamine receptor 2A (Homo sapiens) (UniProt P28223); assay: 5-hydroxytryptamine receptor 2A (HTR2A) small molecule agonists, cell-based qHTS assay (AID 1963587); also: nearly all actives have a fitted effect of over 30% in size
# How it was run: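 Kinetic calcium-flux fluorescence (2 min, 1 sec intervals) after compound addition in agonist mode. HTR2A-CHO cells were cultured 18 h, then dye-loaded 1 h at 37 C.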
# [11] = target: Muscarinic acetylcholine receptor M1 (Homo sapiens) (UniProt P11229); assay: Cholinergic receptor muscarinic 1 (CHRM1) small molecule antagonists, cell-based qHTS assay (AID 1963588); also: nearly all actives have a fitted effect of over 40% in size
# How it was run: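 Compounds were tested at 15 concentrations in three independent runs. Dye-loaded CHRM1-CHO cells were exposed 5 min at room temperature before stimulation by acetylcholine added at 50nM. Intracellular calcium was read kinetically on FDSS for 3 min.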
# [12] = target: Muscarinic acetylcholine receptor M1 (Homo sapiens) (UniProt P11229); assay: Cholinergic receptor muscarinic 1 (CHRM1) small molecule agonists, cell-based qHTS assay (AID 1963589); also: nearly all actives have a fitted effect of over 35% in size
# How it was run: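 qHTS, 15-point titration, 3 independent runs: compounds pin-transferred onto dye-loaded CHRM1-CHO cells (human M1), calcium fluorescence followed every second to detect agonism.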
# [13] = cAMP Responsive Elements (CRE) small molecule agonists, cell-based qHTS assay (AID 1963590)
# How it was run: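 Quantitative HTS for CRE agonists: HEK 293T CRE-bla cells, overnight plating, 3 h compound incubation at 37 C/5% CO2, then 2 h room-temperature LiveBLAzer B/G FRET substrate loading.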
# [14] = cAMP Responsive Elements (CRE) small molecule antagonists, cell-based qHTS assay (AID 1963591; active = well fitted inhibition curve with a large enough effect in the signal ratio in the repeat runs, not every such curve was filed as active; the % refers to the signal ratio)
# How it was run: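 Fluorescence intensity from cleaved LiveBLAzer B/G substrate (2 h, room temperature) quantified CRE-bla activity in HEK 293T cells exposed 3 h to compound with 0.25 uM final NKH477.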
# [15] = target: Beta-2 adrenergic receptor (Homo sapiens) (UniProt P07550); assay: Adrenergic beta2 receptor (ADRB2) small molecule antagonists, cell-based qHTS assay (AID 1963592); also: series mostly up to about 92 µM; nearly all actives have a fitted effect of over 50% in size
# How it was run: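 Assay format: CHO-ADRB2 cells, 18-20hr seeding at 37C/5% CO2, then compound plus 1nM isoproterenol agonist mix for 0.5hr RT. Homogeneous time-resolved fluorescence cAMP detection after 1hr, expressed as 665/615 nm ratio.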
# [16] = target: Beta-2 adrenergic receptor (Homo sapiens) (UniProt P07550); assay: Adrenergic beta2 receptor (ADRB2) small molecule agonists, cell-based qHTS assay (AID 1963593);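 also: CHO cells stably overexpressing human ADRB2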
# How it was run: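 CHO cells stably over-expressing ADRB2 were plated overnight at 37C, then dosed with compounds plus a stimulation mix containing 100uM IBMX and 25uM Ro-20-1724 for 0.5hr at room temperature. cAMP was measured by HTRF competition, 1hr.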
# [17] = target: D(2) dopamine receptor (Homo sapiens) (UniProt P14416); assay: Dopamine D2 receptor (DRD2) small molecule agonists, cell-based qHTS assay (AID 1963594); also: nearly all actives have a fitted effect of over 35% in size; also: potency is read from the fitted curve at half-maximal effect
# How it was run: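 cAMP accumulation in DRD2-HEK293 cells measured by HTRF after 1 h detection; compounds added 10 min before NKH477 (200nM […]) forskolin-analogue stimulation, 30 min at room temperature, with Ro20-1724 present at 0.1 mM final.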
# [18] = target: D(2) dopamine receptor (Homo sapiens) (UniProt P14416); assay: Dopamine D2 receptor (DRD2) small molecule antagonists, cell-based qHTS assay (AID 1963595; active = well fitted inhibition curve with a large enough effect in the signal ratio in the repeat runs, with a control signal flat; the % refers to the signal ratio)
# How it was run: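 Cells were plated and grown for 24 h at 37 °C. Ro20-1724 (0.1 mM final) went in first, then compound for 10 min. NKH477 (200 nM) with quinpirole (12 nM) followed for 30 min at RT, then HTRF detection reagents for 1 h.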
# [19] = p53 small molecule agonists, cell-based qHTS assay with human liver microsomes (AID 1963577)
# How it was run: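 Compounds act here after metabolic activation: human liver microsomes and NADPH, both at 0.5 mg/mL final, were co-added to p53RE-bla cells. Incubation ran 16 h at 37 C, followed by LiveBLAzer detection.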
# [20] = p53 small molecule agonists, cell-based qHTS assay (AID 1963582; active = well fitted activation curve with a large enough effect in the signal ratio in the repeat runs, not every such curve was filed as active; the % refers to the signal ratio)
# How it was run: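 Beta-lactamase reporter cells (p53RE-bla) treated with compounds for 16 h at 37 C; FRET substrate, 2 h, room temperature; fluorescence intensity.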
# Chain of D(2) dopamine receptor (Homo sapiens) (P14416 whole entry, looked up): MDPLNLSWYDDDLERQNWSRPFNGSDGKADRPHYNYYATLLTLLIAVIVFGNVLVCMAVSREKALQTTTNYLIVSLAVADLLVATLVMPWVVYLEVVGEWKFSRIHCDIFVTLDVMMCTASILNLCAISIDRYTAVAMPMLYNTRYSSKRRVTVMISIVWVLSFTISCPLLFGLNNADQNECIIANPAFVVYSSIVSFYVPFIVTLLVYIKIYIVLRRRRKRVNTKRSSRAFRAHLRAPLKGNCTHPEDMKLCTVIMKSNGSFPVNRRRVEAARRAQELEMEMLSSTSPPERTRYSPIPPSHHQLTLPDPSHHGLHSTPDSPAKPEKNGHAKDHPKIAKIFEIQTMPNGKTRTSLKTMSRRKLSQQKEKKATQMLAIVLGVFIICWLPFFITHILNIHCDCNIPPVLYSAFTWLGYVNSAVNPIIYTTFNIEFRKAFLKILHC
# Chain of Gonadotropin-releasing hormone receptor (Homo sapiens) (P30968 whole entry, looked up): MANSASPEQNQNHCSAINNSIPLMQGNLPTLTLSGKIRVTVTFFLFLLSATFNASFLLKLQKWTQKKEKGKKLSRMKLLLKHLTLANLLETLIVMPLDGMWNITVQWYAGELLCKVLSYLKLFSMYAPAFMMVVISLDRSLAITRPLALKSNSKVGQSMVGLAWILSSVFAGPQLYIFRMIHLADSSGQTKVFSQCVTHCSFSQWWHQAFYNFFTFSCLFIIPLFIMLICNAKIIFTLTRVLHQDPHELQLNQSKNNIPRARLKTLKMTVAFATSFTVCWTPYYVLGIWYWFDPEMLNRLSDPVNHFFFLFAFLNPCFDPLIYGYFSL
# Chain of KiSS-1 receptor (Homo sapiens) (Q969F8 whole entry, looked up): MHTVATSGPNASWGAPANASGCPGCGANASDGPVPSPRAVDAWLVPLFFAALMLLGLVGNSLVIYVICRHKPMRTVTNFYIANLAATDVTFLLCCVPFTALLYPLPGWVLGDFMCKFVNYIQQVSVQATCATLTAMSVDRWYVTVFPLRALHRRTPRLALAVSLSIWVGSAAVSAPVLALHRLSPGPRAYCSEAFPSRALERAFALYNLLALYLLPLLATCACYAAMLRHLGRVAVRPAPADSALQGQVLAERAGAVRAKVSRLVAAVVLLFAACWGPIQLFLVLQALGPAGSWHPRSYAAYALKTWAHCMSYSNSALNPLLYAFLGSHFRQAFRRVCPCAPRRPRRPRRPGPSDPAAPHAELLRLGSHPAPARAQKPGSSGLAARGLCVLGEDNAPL
# Chain of Muscarinic acetylcholine receptor M1 (Homo sapiens) (P11229 whole entry, looked up): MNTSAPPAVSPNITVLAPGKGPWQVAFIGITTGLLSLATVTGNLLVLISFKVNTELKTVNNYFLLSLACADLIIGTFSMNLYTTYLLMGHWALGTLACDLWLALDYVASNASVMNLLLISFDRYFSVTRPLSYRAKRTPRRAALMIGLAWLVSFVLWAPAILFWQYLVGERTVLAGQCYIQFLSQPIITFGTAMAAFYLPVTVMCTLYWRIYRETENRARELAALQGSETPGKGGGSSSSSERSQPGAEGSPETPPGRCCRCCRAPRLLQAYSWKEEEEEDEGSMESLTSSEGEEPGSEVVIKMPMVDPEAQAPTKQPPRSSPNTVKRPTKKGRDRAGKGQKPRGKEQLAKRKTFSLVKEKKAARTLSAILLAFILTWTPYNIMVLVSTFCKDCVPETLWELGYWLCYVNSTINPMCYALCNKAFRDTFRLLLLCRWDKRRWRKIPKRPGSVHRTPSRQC
# Chain of 5-hydroxytryptamine receptor 2A (Homo sapiens) (P28223 whole entry, looked up): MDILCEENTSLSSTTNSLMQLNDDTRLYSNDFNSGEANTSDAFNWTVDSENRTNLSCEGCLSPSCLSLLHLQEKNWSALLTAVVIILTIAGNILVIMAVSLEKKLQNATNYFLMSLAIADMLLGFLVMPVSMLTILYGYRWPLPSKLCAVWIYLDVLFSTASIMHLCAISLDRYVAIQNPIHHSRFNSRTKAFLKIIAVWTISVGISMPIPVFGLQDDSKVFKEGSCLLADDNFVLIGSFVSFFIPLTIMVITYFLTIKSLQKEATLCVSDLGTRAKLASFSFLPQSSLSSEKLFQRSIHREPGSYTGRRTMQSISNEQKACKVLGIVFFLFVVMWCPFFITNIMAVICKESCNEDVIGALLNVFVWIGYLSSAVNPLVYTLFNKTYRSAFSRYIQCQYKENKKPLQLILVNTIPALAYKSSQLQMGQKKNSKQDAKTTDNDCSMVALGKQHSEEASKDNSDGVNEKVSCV
# Chain of Beta-2 adrenergic receptor (Homo sapiens) (P07550 whole entry, looked up): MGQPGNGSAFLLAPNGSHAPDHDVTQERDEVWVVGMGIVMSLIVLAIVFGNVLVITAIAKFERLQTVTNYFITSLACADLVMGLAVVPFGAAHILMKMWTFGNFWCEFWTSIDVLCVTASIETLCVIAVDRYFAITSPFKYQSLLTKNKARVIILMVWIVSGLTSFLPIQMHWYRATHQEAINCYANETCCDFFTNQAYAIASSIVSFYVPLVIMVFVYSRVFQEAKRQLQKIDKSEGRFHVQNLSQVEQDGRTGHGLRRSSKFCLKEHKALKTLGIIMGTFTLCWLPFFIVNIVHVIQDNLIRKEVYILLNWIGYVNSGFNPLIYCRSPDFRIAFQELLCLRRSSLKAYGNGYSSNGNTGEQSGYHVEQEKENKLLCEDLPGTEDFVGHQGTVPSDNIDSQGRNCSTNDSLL
Structure (SMILES),Potency [1],Potency [2],outcome [3],outcome [4],Potency [5],Potency [6],Potency [7],Potency [8],Potency [9],Potency [10],Potency [11],Potency [12],Potency [13],Potency [14],Potency [15],Potency [16],Potency [17],Potency [18],Potency [19],Potency [20]
Oc1ccccc1Cc1ccccc1O,inactive,inactive,inactive,inactive,inactive,inactive,inactive,inactive,inactive,inactive,inactive,inactive,inactive,inactive,inactive,inactive,inactive,inactive,–,–
CC(C)OC(=O)c1cc2c(OCC(O)CNC(C)(C)C)cccc2[nH]1 (stereo unspecified),inactive,–,inactive,inactive,inactive,inactive,inactive,inactive,inactive,inactive,inactive,inactive,inactive,–,–,–,13.3 µM (active),inactive,inactive,inactive
NS(=O)(=O)c1cc2c(cc1Cl)CN(C1CCCCC1)C2=O,inactive,inactive,inactive,inactive,inactive,inactive,inactive,inactive,–,inactive,–,inactive,–,–,inactive,inactive,inactive,inactive,–,inactive
BrCCCCCBr,inactive,inactive,inactive,–,inactive,inactive,inactive,inactive,inactive,inactive,inactive,inactive,inactive,inactive,–,–,inactive,inactive,inactive,–
CC(O)COC(C)(C)C (stereo unspecified),inactive,inactive,inactive,inactive,inactive,inactive,inactive,inactive,inactive,inactive,inactive,inactive,inactive,inactive,–,–,inactive,inactive,–,inactive
C=COCC1CCC(COC=C)CC1 (stereo unspecified),inactive,inactive,inactive,–,inactive,inactive,inactive,inactive,inactive,inactive,inactive,inactive,inactive,inactive,inactive,–,inactive,inactive,inactive,–
CCN1CCC[C@H]1CNC(=O)c1cc(S(N)(=O)=O)ccc1OC,inactive,inactive,inactive,inactive,inactive,inactive,inactive,inactive,–,–,–,–,inactive,inactive,inactive,inactive,–,–,–,inactive
CCN1CCCC1CNC(=O)c1cc(S(N)(=O)=O)ccc1OC (stereo unspecified),inactive,inactive,–,inactive,inactive,inactive,–,–,–,–,–,–,–,–,inactive,inactive,inactive,–,inactive,–
C=C1CC[C@H]2O[C@]2(C)CC[C@@H]2[C@@H]1CC2(C)C,inactive,inactive,inactive,–,inactive,inactive,inactive,inactive,inactive,–,inactive,inactive,inactive,inactive,inactive,inactive,inactive,inactive,inactive,inactive
CCCCCc1ccco1,inactive,–,inactive,inactive,–,inactive,inactive,–,inactive,inactive,–,inactive,inactive,inactive,inactive,inactive,inactive,inactive,–,inactive
COc1cc2nc(N3CCN(C(=O)C4CCCO4)CC3)nc(N)c2cc1OC (stereo unspecified),inactive,–,inactive,inactive,inactive,inactive,inactive,inactive,–,–,–,–,inactive,inactive,–,–,inactive,–,inactive,inactive
CC/C=C(\C)C=O,–,inactive,inactive,inactive,inactive,inactive,inactive,inactive,inactive,inactive,inactive,inactive,inactive,inactive,inactive,–,–,–,inactive,inactive
NC(=O)c1ncn([C@@H]2O[C@H](CO)[C@@H](O)[C@H]2O)c1N,inactive,inactive,–,inactive,inactive,inactive,inactive,inactive,inactive,inactive,inactive,inactive,inactive,inactive,inactive,–,inactive,inactive,inactive,inactive
CCNc1nc(NC(C)(C)C)nc(OC)n1,inactive,inactive,inactive,–,inactive,inactive,inactive,inactive,–,inactive,inactive,inactive,inactive,–,inactive,–,inactive,inactive,inactive,inactive
